Bioassay records from PubChem.
tim10-1 inh: inhibits growth of tim10-1 mutant yeast; S. cerevisiae tim10-1 ts strain growth, BacTiter-Glo, 24 h; inhibition, % at 20 µM; actives 2.2% (n = 330,000); AID 463190;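 active = inhibition of at least 40%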;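 note: mutant grown at 25 °C; 0% = DMSO wells with yeast and 100% = wells holding no yeast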
tim23-1 inh: growth inhibitors of tim23-1 mutant yeast. S. cerevisiae tim23-1 growth, BacTiter-Glo luminescence, 24 h. inhibition, % at 20 µM. actives 1.3% (n = 330,000);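 active = growth inhibition of the mutant yeast at or above 50%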;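 note: temperature-sensitive mutant grown at 25 °C; plate controls were DMSO-treated mutant yeast for no effect and medium wells lacking yeast for full effect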
TIM10 inh: growth inhibitors of TIM10 yeast strain. S. cerevisiae TIM10 strain growth, BacTiter-Glo luminescence, 24 h. inhibition, % at 10 µM. actives 1.4% (n = 330,000). AID 463195;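 active = inhibition of 40% or more at the single tested concentration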;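 note: wild-type TIM10 isogenic control strain grown at permissive 25 °C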
NALP1 yeast inh: NALP1 inhibition; S. cerevisiae NALP1/ASC/caspase-1 growth, X-gal OD620, 72 h; AID 2071; inhibition, % at 10 µM; actives 0.61% (n = 280,000); in the data active = inhibition mostly above about 24%, no sharp cut-off; inactive = mostly below about 32%
PfHsp90 yeast 2: inhibits growth of yeast expressing Plasmodium falciparum Hsp90 | AID 504621 | S. cerevisiae expressing PfHsp90, BacTiter-Glo ATP, 48 h; yeast lacking PDR1 and PDR3 efflux regulators | inhibition, % at 9.4 µM | actives 0.32% (n = 310,000);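 active = every replicate shows inhibition above about 80%, whatever the replicate mean, limit read from the data; inconclusive = mean inhibition reaches the set limit but some replicate falls short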;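 note: 0% = DMSO neutral controls and 100% = 20 µM radicicol positive controls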
NALP3 yeast inh: blocks the NALP3 inflammasome reconstituted in yeast; inhibition, % at 10 µM; Yeast reconstituted NLRP3/ASC/caspase-1, beta-gal luminescence, 24 h; AID 2825; actives 0.39% (n = 330,000);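 active = inhibition of 50% or more; inactive = inhibition below 50%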;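 note: plate controls were induced DMSO wells for no effect and uninduced yeast grown without galactose for full effect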
TIM10 conf: TIM10 yeast growth inhibition, confirmed; shares compounds with TIM10 inh; S. cerevisiae tim10 strain growth, BacTiter-Glo luminescence, 24 h; inhibition, % at 10 µM; actives 63% (n = 4,600);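 active = inhibition of yeast growth at or above a set limit in either of two replicates at 10 µM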;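 note: this counterscreen used the strain with wild-type TIM10; 0% = yeast with DMSO and 100% = medium wells lacking yeast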
tim23-1 conf: confirmation of tim23-1 mutant yeast growth inhibitors; shares compounds with tim23-1 inh; S. cerevisiae tim23-1 growth, BacTiter-Glo luminescence, 24 h; inhibition, % at 20 µM; actives 83% (n = 4,400); AID 463218;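 active = inhibition above about 39% in either of two replicate wells at 20 µM, limit read from the data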;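 note: temperature-sensitive tim23-1 mutant grown at 25 °C; 0% = DMSO wells with yeast and 100% = medium wells without yeast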
* hit, by the source's call; ? = inconclusive; · = no result shown. Compounds with a hit are over-represented: about 4.2% of the library has one in this group of screens.

SMILES | tim10-1 inh | tim23-1 inh | TIM10 inh | NALP1 yeast inh | PfHsp90 yeast 2 | NALP3 yeast inh | TIM10 conf | tim23-1 conf
Cc1cc(C)nc(SCc2ccc(C(=O)N/N=C/c3cccc(O)c3O)cc2)n1 | 26 | 60* | 56* | 20 | 53 | 9 | 47* | 56*
CCOC(=O)C1CCN(S(=O)(=O)c2ccc3c(c2)CCN3C(=O)C2CCC2)CC1 | 1 | 51* | 62* | 17 | 2 | 14 | 20 | 66*
COc1ccc(CCNC(=O)c2cc3cc(F)ccc3nc2C)cc1OC | 9 | -2 | 12 | · | 1 | 12 | · | ·
CC(CNC(=O)CN1C(=O)NC2(CCOc3ccccc32)C1=O)c1ccccc1 (stereo not given) | 0 | 7 | 4 | · | 5 | 13 | · | ·
COc1ccc(C(=O)NC(=S)N(C)C2CCCCC2)cc1Br | 38 | 55* | 42* | 8 | -45 | 28 | 13 | 49*
O=C(O)c1ccc(N/N=C/c2cc3cc4c(cc3nc2Cl)OCCO4)cc1 | -5 | 4 | 9 | · | 8 | 4 | · | ·
CC(C)(C)NC(=S)NC(=O)C12CC3CCC(CC(C3)C1)C2 | 36 | 50* | 45* | 42 | 12 | 24 | -12 | 59*
Cc1ccc(C(C[N+](=O)[O-])Sc2ccc(N)cc2)cc1 (stereo not given) | 39 | 75* | 56* | 26 | 107* | 49 | 51* | 90*
COn1c(=O)c(-c2cccs2)[n+]([O-])c2ccccc21 | 36 | 52* | 43* | 0 | -62 | 22 | 1 | 64*
CC(=O)OCC(=O)[C@H]1CC[C@H]2[C@@H]3CCC4=CC(=O)CC[C@]4(C)[C@H]3CC[C@]12C | 13 | 39 | -6 | 34 | -2 | 50 | · | ·
COc1ccc(C(=O)Nc2ccc3ccccc3c2)c(OC)c1 | 18 | 60* | 57* | 2 | 18 | 30 | 62* | 80*
COc1ccc(N=Cc2cc(Cc3ccccc3Cl)cc([N+](=O)[O-])c2O)cc1OC | 12 | 80* | 60* | 12 | 111* | 16 | 48* | -27
COc1ccccc1NC(=O)Nc1nc(CC(=O)Nc2cc(F)ccc2F)cs1 | 17 | 34 | 12 | · | -1 | 14 | · | ·
CCOC(=O)/C(C#N)=C/c1cc2ccc(C)cc2nc1Cl | 22 | 56* | 42* | 5 | -10 | 15 | 7 | 64*
Cn1c(-c2ccccc2)n[nH]c1=S | -1 | 5 | 7 | -5 | -1 | 11 | · | ·
O=[S@]1Oc2ccccc2-c2ccccc21 | 5 | 69* | 58* | · | 110* | 17 | 76* | -41
Cc1ccc2nc(NC(=O)COC(=O)c3ccccn3)sc2c1 | 19 | 59* | 43* | 25 | · | -11 | 26 | 70*
CCOC(=O)CSc1c(-c2cccs2)[nH]c2ccccc12 | 31 | 55* | 49* | 20 | -37 | 8 | -17 | 52*
CC(=O)Nc1ccc(S(=O)(=O)N(C)CC(=O)OC(C)C(=O)NC2CCCCC2)cc1 (stereo not given) | 2 | 11 | -4 | · | · | 8 | · | ·
Oc1c(Br)cc(Br)cc1CNc1ccccn1 | 18 | 67* | 51* | -4 | -6 | 46 | 20 | 74*
O=C(c1ccc(Cl)cc1)C1CCN(Cc2ccccc2)CC1 | 8 | 1 | 0 | 14 | 2 | 9 | · | ·
COc1ccc(C(=O)CCC(=O)N2CCN(c3cc(C)ccc3C)CC2)cc1 | 25 | 19 | 10 | 10 | 12 | 18 | · | ·
Cc1noc(C)c1C(=O)OCC(=O)NCc1ccc(Cl)cc1 | -1 | -6 | -5 | · | -4 | 18 | · | ·
O=C(Nc1ccc(N2CCOCC2)nc1)c1cccs1 | 26 | 50* | 55* | 2 | 3 | 18 | 43* | 68*
COc1cccc(OCc2cc(C(=O)N3CCN(C)C(c4ccccc4)C3)no2)c1 (stereo not given) | 39 | 53* | 41* | 14 | ? | 21 | 50* | 48*
SMILES | tim10-1 inh | tim23-1 inh | TIM10 inh | NALP1 yeast inh | PfHsp90 yeast 2 | NALP3 yeast inh | TIM10 conf | tim23-1 conf
CSc1ccc(/C=C(\C#N)C(=O)NC2CCCCC2C)cc1 (stereo not given) | 39 | 59* | 56* | 30 | 9 | 1 | 65* | 39*
OCCN1CCN(CC/C=C2/c3ccccc3CSc3ccccc32)CC1 | 25 | 4 | 23 | · | · | 6 | · | ·
COc1ccc2cc3cc(C(=O)N4CCN(Cc5ccc6c(c5)OCO6)CC4)oc3nc2c1 | 39 | 68* | 40* | 8 | 1 | 37 | -3 | 83*
O=C1C2=C(Nc3ccccc3SC2c2ccco2)c2ccccc21 (stereo not given) | 20 | 55* | 46* | 1 | -13 | -2 | 43* | 82*
COc1ccc(C2CC(c3ccc(Br)cc3)=NN2C(=O)CSC2=NN3CCCC(=O)N=C3S2)cc1 (stereo not given) | 36 | 37 | 30 | 9 | -11 | 10 | · | ·
O=C(Nc1nccs1)c1ccc2ccccc2c1 | -27 | 54* | 46* | 14 | -38 | 47 | 52* | 63*
CCOc1ccccc1N1CCN(S(=O)(=O)c2ccc3c4c(cccc24)C(=O)N3)CC1 | 20 | 6 | 15 | 14 | -32 | 19 | · | ·
O=C(N/N=C/c1c(O)ccc2ccccc12)c1cccc(C(F)(F)F)c1 | 30 | 56* | 43* | 21 | 91* | -5 | 13 | 44*
CCOC(=O)N1CCN(C(=O)c2ccc3nc(N4CCC(C)CC4)sc3c2)CC1 | 37 | 23 | 27 | 9 | 13 | 18 | · | ·
CCOC(=O)c1c(C)[nH]c(C(=O)OCc2csc(CC(=O)Nc3ccccc3C)n2)c1C | 8 | -3 | 2 | · | -48 | 5 | · | ·
COc1cccc(NC(=S)Nc2cc(C)cc(C)n2)c1 | 15 | -1 | -14 | 18 | -18 | 36 | · | ·
O=[N+]([O-])c1ccccc1/C=C/c1ccc2ccccc2n1 | -4 | 22 | 2 | 18 | -14 | 29 | · | ·
Cc1cccc(/C(N)=N/OC(=O)c2ccc(F)cc2)c1 | 38 | 70* | 73* | 43 | 20 | 14 | 80* | 45*
Cc1ccc(NC(=S)Nc2ccc3cn[nH]c3c2)cc1C | 26 | 7 | 18 | 24 | 5 | 27 | · | ·
Cc1[nH]c2ccccc2c1N=Nc1cc(C(=O)O)cc(C(=O)O)c1 | -3 | 4 | -8 | 18 | · | 23 | · | ·
CC(C)(C)c1cc(C(=O)N/N=C/c2ccccc2O)n(-c2ccccc2)n1 | 38 | 59* | 59* | 22 | -77 | 23 | -18 | 56*
Cc1ccc(NC(=O)c2ccccc2)s1 | 26 | 55* | 58* | -6 | · | 3 | 38* | 74*
COC(=O)C1=C(C)N(CCCC(=O)O)C(=O)NC1c1ccccc1Cl (stereo not given) | -7 | 4 | 6 | · | 9 | 3 | · | ·
